Here are results for 95 compounds from PubChem BioAssay AID431 (Sanford-Burnham Center for Chemical Genomics, 2006).

Each structure is given as a SMILES string. About 1,100 (1.7%) of roughly 63,000 compounds were called active. For the sample, actives were picked, then their nearest neighbours and some compounds at random. Measured potencies and affinities stand elsewhere. A number with no mark means an inactive call.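 Rule for the calls: active = compounds whose percent cytotoxicity in the single-dose primary screen, scaled between solvent and toxic-drug controls, exceeds 50; inactive = the rest.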

A short description of this experiment: cytotoxicity in KRAS-transformed pancreatic duct cells, primary screen, cell-based, fluorescence, HTS (AID 431).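 Note: 0% = DMSO solvent wells and 100% = doxorubicin-treated wells.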 As to conditions: HPDE-C7K KRASV12 cells, Alamar Blue viability, 48 h; at 10 µM; stronger effect = higher value.
Regarding `CCCNS(=O)(=O)c1ccc(OCC(=O)N2CCN(Cc3ccccc3)CC2)cc1`, the cytotoxicity was 8%.

Turning to `Cc1ccc(CN2CC3CC(C2)c2cccc(=O)n2C3)cc1` (stereo not given), the cytotoxicity is -9.1%.

Take `CC(C)C(=O)N1CCN(CCN=Cc2c(O)n(C)c(=O)n(C)c2=O)CC1`: the cytotoxicity is 0.5%.

Take `CCOC(=O)c1cccc([P+](=O)O)c1`: the cytotoxicity was 7.5%.

Take `O=C1NC(=O)C(CCc2ccncc2)(C2CCCCC2)C(=O)N1`: the cytotoxicity is -0.4%.

Regarding `COc1ccc2[nH]cc(CCN(C)C)c2c1`, the cytotoxicity is 19.9%.

As for `CCC(=NCCC1=CCCCC1)c1c(O)[nH]c(=O)[nH]c1=O`, the cytotoxicity was 22.3%.

`COc1ccc(C2NCc3ccc4c(c3-n3cccc32)OCO4)cc1OC` (stereo not given): the cytotoxicity was 3.2%.

`O=C(Nc1ccc(OC(=O)N2CCCC2)cc1)N1CCOCC1`: the cytotoxicity was -8.6%.

Regarding `C=CCn1c(O)c(C(C)=NCCN2CCOCC2)c(=O)[nH]c1=O`, the cytotoxicity was 3.7%.

`O=c1c2ccccc2nc(-c2cccs2)n1-c1cnccn1`: the cytotoxicity is 15.2%.

Turning to `CC(C)CCOC(=O)c1c(N)n(CC2CCCO2)c2nc3ccccc3nc12` (stereo not given), the cytotoxicity is 26.1%.

Regarding `O=P(C(c1ccc2c(c1)OCO2)N1CCOCC1)(N1CCOCC1)N1CCOCC1` (stereo not given), the cytotoxicity is -15.1%.

On to `CCCCCCn1c(N)c(C(=O)NCCN2CCOCC2)c2nc3ccccc3nc21`, for which the cytotoxicity is 86.3% (active).

In the case of `O=C(C(Cc1ccccc1)NS(=O)(=O)c1ccc(F)cc1)N1CCC2(CC1)OCCO2` (stereo not given), the cytotoxicity is 10.2%.

Take `COc1ccc(Cn2c(N)c(C(=O)NCc3ccco3)c3nc4ccccc4nc32)cc1`: the cytotoxicity was 75.2% (active).

Take `CCCCn1c(N)c(C(=O)NCCN2CCOCC2)c2nc3ccccc3nc21`: the cytotoxicity is -9.3%.

Regarding `O=P1(NC2CCCC2)COc2ccccc2OC1`, the cytotoxicity was -11.9%.

As to `CCCCn1c(O)c(C(CC)=Nc2cccc(C(=O)O)c2)c(=O)[nH]c1=O`, the cytotoxicity is -13.6%.

Regarding `O=C(c1csc2c1CCCCC2)N1CCC2(CC1)OCCO2`, the cytotoxicity is -9.8%.

For `CC(C)[C@H]1C(=O)N2CCC[C@H]2[C@]2(O)O[C@](NC(=O)[C@@H]3C=C4c5cccc6[nH]cc(c56)C[C@H]4N(C)C3)(C(C)C)C(=O)N12`, the cytotoxicity was -1.3%.

For the compound `O=c1[nH]c(=O)n(C2CCCCCC2)c(O)c1C=NCCCN1CCOCC1`, the cytotoxicity was -13.6%.

For `CCn1nc(-c2cccs2)nc2c(=O)n(C)c(=O)nc1-2`, the cytotoxicity is 127% (active).

Turning to `Cc1ccc2c(c1)C1CN(C)CCC1N2C(=O)c1ccco1` (stereo not given), the cytotoxicity is 2.2%.

For `CCc1nc2ccccc2c(=O)n1-c1cccc(OC)c1`, the cytotoxicity is -14%.

`CCCCn1c(=O)c(C(=O)Nc2cnccn2)c(O)c2ccccc21`: the cytotoxicity was 51.5% (active).

Regarding `C[C@@]1(CO)[C@H](O)CC[C@@]2(C)[C@H]1CC[C@H]1C[C@@H]3C[C@@]12CC[C@]3(O)CO`, the cytotoxicity was 69.7% (active).

For `c1cc2n(c1)-c1c(ccc3c1OCO3)CNC2c1ccc2c(c1)OCO2` (stereo not given), the cytotoxicity is 27.4%.

Regarding `CCCCCn1c(=O)c(C(=O)NCc2ccccn2)c(O)c2ccccc21`, the cytotoxicity was 8.3%.

As to `CCCCn1c(O)c(C=NCCCN(CC)CC)c(=O)[nH]c1=O`, the cytotoxicity is 6.9%.

On to `CCOc1ccc(C2SCC(=O)Nc3c2c(=O)[nH]n3C2CCCCCC2)cc1` (stereo not given), for which the cytotoxicity is -11.1%.

As for `COCCOC(=O)c1c(N)n(Cc2ccco2)c2nc3ccccc3nc12`, the cytotoxicity was 15.2%.

Regarding `COc1ccc(C2SCC(=O)Nc3c2c(=O)[nH]n3C2CCCCC2)cc1` (stereo not given), the cytotoxicity was -1.2%.

Regarding `Cn1c(O)c(C=NCCOc2ccc(Cl)cc2)c(=O)n(C)c1=O`, the cytotoxicity is -12.3%.

As to `CCCCc1ccc2[nH]cc(CCN)c2c1`, the cytotoxicity was 89.6% (active).

Consider `CCCCn1c(=O)c(C(=O)Nc2ccccc2S(N)(=O)=O)c(O)c2ccccc21`, for which the cytotoxicity is -11.7%.

`CC1SC2(CN3CCC2CC3)NC1=O` (stereo not given): the cytotoxicity was -32%.

As for `O=C1NC(=O)C2(Cc3ccccc3N3CCCC32)C(=O)N1c1ccccc1` (stereo not given), the cytotoxicity was -2.3%.

As for `O=c1c(C=NCCN2CCNCC2)c(O)n(C2CCCCC2)c(=O)n1C1CCCCC1`, the cytotoxicity was 95.1% (active).

`O=P(/C(=N/O)N1CCCCC1)(N1CCOCC1)N1CCOCC1`: the cytotoxicity is -3.8%.

For `C=Cn1ccnc1P(=S)(c1c(C)nn(-c2ccccc2)c1C)c1nccn1C=C`, the cytotoxicity is 8.8%.

Turning to `CCOC(=O)c1c(N)n(Cc2ccco2)c2nc3ccccc3nc12`, the cytotoxicity was -13.8%.

`CC(C)CCn1c(N)c(C(=O)OCC2CCCO2)c2nc3ccccc3nc21` (stereo not given): the cytotoxicity is 51.5% (active).

For the compound `Nc1c(C(=O)NCCN2CCOCC2)c2nc3ccccc3nc2n1Cc1ccco1`, the cytotoxicity was 20.7%.

In the case of `O=c1c2ccccc2nc(CSc2ncnc3nc[nH]c23)n1-c1ccccc1`, the cytotoxicity was 64.8% (active).

As to `O=C(NCC(c1cccnc1)N1CCOCC1)Oc1ccccc1` (stereo not given), the cytotoxicity was 2.6%.

Turning to `CSC(=Nc1ccccc1)c1c(O)n(C)c(=O)n(C)c1=O`, the cytotoxicity was 5.2%.

Take `COc1cccc(OC)c1C1=NCC(=O)Nc2c1oc1ccc(Br)cc21`: the cytotoxicity is 56.7% (active).

For the compound `CC(C)CC1C(C#N)=C(N)Oc2c1c(=O)oc1ccccc21` (stereo not given), the cytotoxicity was 8.9%.

For `Cc1ccc(S(=O)(=O)N2CN3CCN(C3)C2)cc1`, the cytotoxicity was 11.8%.

Regarding `COC(=O)c1ccc(COc2cc(C)cc3oc(=O)c4c(c23)CCCC4)o1`, the cytotoxicity was 4.3%.

Consider `NCCc1c[nH]c2ccc(F)cc12`, for which the cytotoxicity was -7.8%.

On to `CCCCCn1c(=O)c(C(=O)Nc2ccncc2)c(O)c2ccccc21`, for which the cytotoxicity is 73.1% (active).

With `Cc1nc2c(-c3ccc(F)cc3)c(C)nn2c(C)c1CCC(=O)N1CCC2(CC1)OCCO2`, the cytotoxicity is 9.4%.

Take `COc1ccc(C2NCc3ccc4c(c3-n3cccc32)OCO4)cc1O` (stereo not given): the cytotoxicity is 59.8% (active).

With `CCOC(=O)c1ccc(N2C(=O)CC(N3CCC(C#N)(c4ccccc4)CC3)C2=O)cc1` (stereo not given), the cytotoxicity was -11.3%.

Turning to `CCCCCCn1c(=O)c(C(=O)Nc2ccncc2)c(O)c2ccccc21`, the cytotoxicity is 46.4%.

On to `CC(=NCc1ccc(F)cc1)c1c(O)n(C)c(=O)n(C)c1=O`, for which the cytotoxicity is 37.8%.

For `COc1ccc(CCNC(=O)c2c(N)n(CCN3CCOCC3)c3nc4ccccc4nc23)cc1`, the cytotoxicity was 76.9% (active).

In the case of `CCOC(=O)c1c(N)n(CCN2CCCCC2)c2nc3ccccc3nc12`, the cytotoxicity is 1.7%.

Turning to `C=CCN1C(=O)C2(C(C(=O)OCC)=C(N)Oc3ccccc32)C2=C1CCCC2=O` (stereo not given), the cytotoxicity is -6.6%.

In the case of `Cc1oc(-c2ccc(Cl)cc2)nc1CS(=O)CC(=O)N1CCC2(CC1)OCCO2` (stereo not given), the cytotoxicity was -19.8%.

`CC(C)[C@@]1(NC(=O)[C@@H]2C=C3c4cccc5[nH]cc(c45)C[C@H]3N(C)C2)O[C@@]2(O)[C@@H]3CCCN3C(=O)[C@H](Cc3ccccc3)N2C1=O`: the cytotoxicity was 29.5%.

Consider `CSc1nnc(C2CCNCC2)n1C`, for which the cytotoxicity was -11.4%.

As for `CCN(CC)C(=O)c1ccc(NC(=O)Cn2nc(C)c3ccccc3c2=O)cc1`, the cytotoxicity is -7.8%.

Regarding `CCCCCn1c(=O)c(C(=O)NCc2ccncc2)c(O)c2ccccc21`, the cytotoxicity was 33.3%.

Turning to `O=P(OCC(F)(F)C(F)F)(N1CCOCC1)N1CCOCC1`, the cytotoxicity is -6.6%.

Take `CN(C)CCc1nc2ccccc2c(=O)n1-c1ccccc1`: the cytotoxicity was 11.7%.

With `CCCCc1nc(N2CCNCC2)c(C#N)c2c1CSC(C)(C)C2`, the cytotoxicity is 71.5% (active).

With `COCCOC(=O)c1c(N)n(Cc2ccc(OC)cc2)c2nc3ccccc3nc12`, the cytotoxicity was -9.2%.

Consider `CCCCn1c(N)c(C(=O)OCC2CCCO2)c2nc3ccccc3nc21` (stereo not given), for which the cytotoxicity is 34.2%.

Regarding `COc1ccc(-n2c(SC)nc3ccccc3c2=O)cc1`, the cytotoxicity is -4.7%.

Take `CCCCCn1c(N)c(C(=O)NCCN2CCOCC2)c2nc3ccccc3nc21`: the cytotoxicity was 6.4%.

In the case of `CN=C(SCc1cc2c(cc1Cl)OCO2)c1c(O)n(C)c(=O)n(C)c1=O`, the cytotoxicity was -13.4%.

Take `CC(=NCCCN1CCCCC1)c1c(O)n(Cc2ccccc2)c(=O)[nH]c1=O`: the cytotoxicity was 9.4%.

With `O=c1[nH]c(=O)n(Cc2ccccc2)c(O)c1C=NCCN1CCNCC1`, the cytotoxicity is -15%.

Regarding `Cc1ccc(CN2CCN(C)CC2)c(C)c1`, the cytotoxicity is 14.3%.

In the case of `Cc1ccc2c(c1)C(c1ccccc1)NCC(=O)N2` (stereo not given), the cytotoxicity was 2.7%.

In the case of `c1ccc2c(CCNCc3ccc4c(c3)OCO4)c[nH]c2c1`, the cytotoxicity is 23.6%.

`Cc1ccc2c(c1)CC1(CN2C)C(=O)NC(=O)N(c2ccccc2C)C1=O` (stereo not given): the cytotoxicity is 8.7%.

As to `CCc1nc(N2CCNCC2)c(C#N)c2c1CSC(C)(C)C2`, the cytotoxicity was 31.9%.

Regarding `CC(=O)CC(C)(C)n1c[n+](C)nn1`, the cytotoxicity is 18.4%.

Take `CC(C)(C)OC(=O)c1c(N)n(Cc2ccco2)c2nc3ccccc3nc12`: the cytotoxicity was 56.1% (active).

Take `CC(C)[C@@]1(NC(=O)[C@@H]2C[C@@H]3c4cccc5[nH]cc(c45)C[C@H]3N(C)C2)O[C@@]2(O)[C@@H]3CCCN3C(=O)[C@H](Cc3ccccc3)N2C1=O`: the cytotoxicity was 77.9% (active).

Consider `O=C1CN=C(c2ccccc2)c2oc3ccc(Br)cc3c2N1`, for which the cytotoxicity was -15.6%.

Consider `CC(C)OC(=O)c1c(N)n(Cc2ccco2)c2nc3ccccc3nc12`, for which the cytotoxicity was -9%.

On to `CCn1nc(-c2ccccc2)nc2c(=O)n(C)c(=O)nc1-2`, for which the cytotoxicity was 123% (active).

For the compound `CCOc1ccc(-n2c(CC)nc3ccccc3c2=O)cc1`, the cytotoxicity is 1.5%.

Turning to `CCCCNC(=O)c1c(N)n(CCCOC)c2nc3ccccc3nc12`, the cytotoxicity is 47.2%.

As to `Nc1c(C(=O)NCc2ccco2)c2nc3ccccc3nc2n1Cc1ccc(F)cc1`, the cytotoxicity was 95.8% (active).

`COc1ccc(Cn2c(N)c(C(=O)NCc3ccco3)c3nc4ccccc4nc32)cc1OC`: the cytotoxicity is 3.1%.

In the case of `OC1(c2ccccc2F)CC2CCC(C1)N2CCN1CCOCC1` (stereo not given), the cytotoxicity is -1.8%.

Turning to `Cc1ccc2c(c1)CC1(CN2C)C(=O)NC(=O)N(CCC2=CCCCC2)C1=O` (stereo not given), the cytotoxicity was 5.2%.

For `COc1ccc(C2SCC(=O)Nc3c2c(=O)[nH]n3C2CCCCCC2)cc1` (stereo not given), the cytotoxicity was 80.4% (active).

Consider `COC(=O)C(O)(c1ccc2c(c1)CCCN2)C(F)(F)F` (stereo not given), for which the cytotoxicity was -24.5%.
